# Most compounds without a hit are left out; they make up all but 4.3% or so of the library.
# NadD block: inhibitors of Staphylococcus aureus NadD; purified NadD enzyme, colorimetric absorbance read-out; inhibition, % at 20 µM; actives 0.78% (n = 360,000); in the data active = inhibition above about 26%
# NR3A LBD binder: modulators (binders) of human NR3A ligand-binding domain | NR3A LBD differential scanning fluorimetry, Tm shift; 0% = protein alone, 100% = glycine-bound protein | Tm shift relative to glycine control, % at 25 µM | actives 2.5% (n = 340,000) | AID 1259313;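 active = melting temperature shift of at least 10% of the positive control shift, at one fixed dose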
# rCAG RNA binder: binds r(CAG) RNA repeats. actives 1.3% (n = 370,000). r(CAG) RNA repeat, TO-PRO-1 dye displacement fluorescence. inhibition, % at 3 µM;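 active = inhibition above the plate cutoff, the mean of all test compounds on that plate plus 3 SD, cut at about 35% in these data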;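 also: 0% = DMSO alone and 100% = 100 µM mitoxantrone as full dye displacement; higher means more dye released from RNA so lower well fluorescence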
# FAS TE block: blocks the thioesterase domain of human fatty acid synthase | actives 0.67% (n = 360,000) | P49327 | recombinant FAS-TE, OMFH fluorogenic substrate, fluorescence endpoint | inhibition, % at 15 µM;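 active = compounds whose normalised, plate-corrected inhibition of enzyme fluorescence in the single-dose primary screen is 50% or more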;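 also: 0% = DMSO with enzyme and 100% = substrate without enzyme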
# Target sequence (P49327 whole entry, looked up, the tested form may be a part): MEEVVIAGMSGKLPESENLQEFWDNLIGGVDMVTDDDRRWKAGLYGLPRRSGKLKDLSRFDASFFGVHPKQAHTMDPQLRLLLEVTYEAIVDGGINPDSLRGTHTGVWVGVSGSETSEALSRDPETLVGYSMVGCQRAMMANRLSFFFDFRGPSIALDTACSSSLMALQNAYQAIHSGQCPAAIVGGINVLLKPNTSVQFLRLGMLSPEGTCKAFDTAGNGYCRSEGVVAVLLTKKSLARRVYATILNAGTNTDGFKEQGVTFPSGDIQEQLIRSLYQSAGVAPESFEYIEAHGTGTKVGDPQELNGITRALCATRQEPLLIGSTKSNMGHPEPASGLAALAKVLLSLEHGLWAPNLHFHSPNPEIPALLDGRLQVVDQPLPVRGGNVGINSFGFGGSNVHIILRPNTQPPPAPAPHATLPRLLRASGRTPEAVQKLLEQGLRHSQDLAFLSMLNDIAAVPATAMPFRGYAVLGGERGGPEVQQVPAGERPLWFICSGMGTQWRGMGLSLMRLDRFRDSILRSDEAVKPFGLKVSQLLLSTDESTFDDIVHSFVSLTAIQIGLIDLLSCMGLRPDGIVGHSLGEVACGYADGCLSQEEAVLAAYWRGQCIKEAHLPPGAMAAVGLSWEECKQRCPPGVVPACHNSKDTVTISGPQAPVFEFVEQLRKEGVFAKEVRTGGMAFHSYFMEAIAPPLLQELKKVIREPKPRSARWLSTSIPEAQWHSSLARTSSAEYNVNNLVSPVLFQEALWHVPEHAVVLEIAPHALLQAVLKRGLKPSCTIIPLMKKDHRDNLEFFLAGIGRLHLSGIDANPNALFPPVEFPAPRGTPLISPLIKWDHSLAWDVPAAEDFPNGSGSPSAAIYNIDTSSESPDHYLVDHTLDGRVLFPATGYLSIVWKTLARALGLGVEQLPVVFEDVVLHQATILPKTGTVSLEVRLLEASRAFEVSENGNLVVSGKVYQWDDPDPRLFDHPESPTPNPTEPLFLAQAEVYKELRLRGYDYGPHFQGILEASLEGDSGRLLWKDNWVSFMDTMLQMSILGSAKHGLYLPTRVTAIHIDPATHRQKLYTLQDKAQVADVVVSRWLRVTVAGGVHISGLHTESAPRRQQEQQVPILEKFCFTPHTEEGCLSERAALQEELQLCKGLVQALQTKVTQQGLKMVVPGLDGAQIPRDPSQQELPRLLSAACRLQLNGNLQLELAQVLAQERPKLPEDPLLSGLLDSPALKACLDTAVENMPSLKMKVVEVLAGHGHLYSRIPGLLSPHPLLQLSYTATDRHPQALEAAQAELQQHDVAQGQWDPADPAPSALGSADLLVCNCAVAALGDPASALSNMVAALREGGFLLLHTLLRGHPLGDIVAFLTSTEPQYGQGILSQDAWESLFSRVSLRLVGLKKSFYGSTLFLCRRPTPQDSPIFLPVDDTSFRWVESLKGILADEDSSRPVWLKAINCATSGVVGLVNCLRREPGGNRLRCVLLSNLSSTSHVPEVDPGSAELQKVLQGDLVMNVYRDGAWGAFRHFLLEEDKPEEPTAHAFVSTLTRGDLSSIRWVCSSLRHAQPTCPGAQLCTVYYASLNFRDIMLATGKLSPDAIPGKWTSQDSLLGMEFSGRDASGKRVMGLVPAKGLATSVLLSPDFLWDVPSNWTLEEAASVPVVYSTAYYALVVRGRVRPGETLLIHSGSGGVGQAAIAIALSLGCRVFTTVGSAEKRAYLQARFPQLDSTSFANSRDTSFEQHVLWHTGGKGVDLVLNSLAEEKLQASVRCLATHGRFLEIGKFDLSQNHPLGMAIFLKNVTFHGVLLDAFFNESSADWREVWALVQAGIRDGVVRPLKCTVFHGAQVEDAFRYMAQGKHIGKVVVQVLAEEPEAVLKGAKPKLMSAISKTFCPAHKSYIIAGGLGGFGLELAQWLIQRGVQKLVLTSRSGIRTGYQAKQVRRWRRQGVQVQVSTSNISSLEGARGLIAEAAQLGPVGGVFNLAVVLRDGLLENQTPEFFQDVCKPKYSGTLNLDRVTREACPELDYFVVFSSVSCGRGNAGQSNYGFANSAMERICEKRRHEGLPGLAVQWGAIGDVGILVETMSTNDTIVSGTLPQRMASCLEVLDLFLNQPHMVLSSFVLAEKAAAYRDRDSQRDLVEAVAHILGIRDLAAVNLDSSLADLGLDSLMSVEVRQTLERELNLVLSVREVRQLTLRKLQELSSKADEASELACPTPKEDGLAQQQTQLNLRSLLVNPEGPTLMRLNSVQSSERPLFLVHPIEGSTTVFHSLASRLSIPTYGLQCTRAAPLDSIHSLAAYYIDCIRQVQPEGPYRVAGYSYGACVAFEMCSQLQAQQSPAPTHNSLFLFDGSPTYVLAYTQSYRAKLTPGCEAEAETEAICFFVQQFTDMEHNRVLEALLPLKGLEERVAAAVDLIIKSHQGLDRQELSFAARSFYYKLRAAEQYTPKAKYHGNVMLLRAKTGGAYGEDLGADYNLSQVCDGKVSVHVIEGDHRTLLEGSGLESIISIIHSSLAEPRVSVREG
# rCAG binder conf: r(CAG) RNA repeat binding, confirmation; shares compounds with rCAG RNA binder; TO-PRO-1 dye displacement fluorescence; inhibition, % at 3 µM; actives 70% (n = 4,300);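 active = inhibition above a per-plate cutoff, the mean inhibition of sample wells plus 3 SD, cut at about 35% in these data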;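 also: loss of TO-PRO-1 fluorescence as compound displaces dye from 1x1 AA loop RNA; 0% = DMSO only wells and 100% = 100 µM mitoxantrone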
# DNA CAG counter: counter-screen for rCAG RNA binders: DNA CAG dye complex inhibitors; d(CAG) DNA oligo TO-PRO-1 dye displacement, fluorescence; inhibition, % at 3 µM; shares compounds with rCAG RNA binder; actives 94% (n = 4,300);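 active = inhibition above its plate's cutoff, the mean test-well inhibition plus 3 SD, cut at about 4.8% in these data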;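 also: 0% = DNA dye mix with DMSO and 100% = 100 µM mitoxantrone; hits displace the dye from DNA and so lower well fluorescence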
# dCAG dye DR: disrupts DNA CAG TO-PRO-1 complex in dose response. actives 20% (n = 250). DNA CAG/GTC duplex TO-PRO-1 dye displacement fluorescence. shares compounds with rCAG RNA binder. IC50, µM; in the data active = IC50 below about 10 µM
# * hit, by the source's call; i = inactive; . = no result shown.
SMILES,NadD block,NR3A LBD binder,rCAG RNA binder,FAS TE block,rCAG binder conf,DNA CAG counter,others
Cc1ccc(CCNC(=O)C2CCN(S(=O)(=O)c3ccc4nc5c(c(C(=O)O)c4c3)CCCC5)CC2)cc1,3,0,50*,-6,32,9.0*,
COC(=O)C1CN(CC(C)C)CCS(=O)(=O)N1Cc1cccc(Cl)c1 (configuration not stated),.,.,0,.,.,.,
C#CCN(C[C@H]1[C@H](OC(=O)NCCCCCC)[C@H](OC(=O)NCCCCCC)CN(C(=O)OC(C)C)N1C(=O)OC(C)C)S(=O)(=O)c1ccc(C)cc1,.,.,11,.,.,.,
COc1ccc(/C=C2\S/C(=N/S(=O)(=O)c3cccs3)NC2=O)cc1,14,-5,73*,8,50*,16*,
CCCCc1ccc(NC(=S)NCCc2ccc(F)cc2)cc1,0,10,-1,15,.,.,
Cc1ccc(C(=O)Nc2nnc(NC(=S)Nc3ccccc3)s2)cc1,23,32*,70*,5,39*,30*,
O=c1nc2c(O)cccn2c2c1c(=O)[nH]c1ccccc12,8,-1,40*,-25,2,-1,
CCOc1ccc(N2C(=O)S/C(=C\c3ccc(O)c(OCC)c3)C2=O)cc1,-5,0,6,2,.,.,
CC(C)c1ccc(CC(=O)N2CCC2(C)C(=O)NS(=O)(=O)c2ccc(Cl)s2)cc1 (configuration not stated),-7,.,40*,-8,41*,11*,
COc1ccc(/C=C2\C(=O)NC(=S)N2C(=O)c2ccc(F)cc2)cc1,17,1,38*,-4,69*,31*,
COc1ccc(-c2[nH]ncc2CN2CCN(c3ccccn3)CC2)c(OC)c1,-6,0,-6,-2,.,.,
CCCCCCCCCCCCCCCC[n+]1ccccc1,17,-7,7,-111,.,.,
Cc1cc(O)c(-c2cc(C(=O)Nc3ccc(S(=O)(=O)N4CCOCC4)cc3)[nH]n2)cc1C,5,32*,41*,4,29,15*,
Cc1n[nH]c(=S)n1/N=C/c1ccc(OCc2ccc(Cl)cc2Cl)cc1,1,-5,2,10,.,.,
CN(CC(=O)NCc1ccc(F)cc1)S(=O)(=O)c1ccc(Br)s1,2,-2,-2,3,.,.,
CC1(C(=O)NS(=O)(=O)c2ccc(Cl)cc2)CCN1C(=O)Cc1ccccc1 (configuration not stated),1,.,4,-6,.,.,
CN(CCO)C1CN(Cc2cn(Cc3ccccc3F)nn2)S(=O)(=O)C1 (configuration not stated),.,.,-1,.,.,.,
CCn1c(=O)n(CC(=O)N2CCCN(Cc3ccccc3)CC2)c(=O)c2ccccc21,.,.,0,.,.,.,
O=C(Nc1nnc(COc2ccccc2F)s1)Nc1ccccc1F,-5,9,29,3,.,.,
CN1CCN(S(=O)(=O)c2cc([N+](=O)[O-])ccc2N/N=C/c2ccc(Cl)cc2)CC1,0,2,1,-1,.,.,
CCc1sc(C(C2C(=O)CC(C)(C)CC2=O)C2C(=O)CC(C)(C)CC2=O)cc1[N+](=O)[O-],9,-11,37*,-6,23,6.4*,
O=C(COC(=O)c1cc(-c2ccc(Cl)s2)nc2ccccc12)NCc1ccco1,10,4,36*,1,15,6.6*,
O=C(O)CN1C(=O)/C(=C\c2ccccc2OCc2ccc(Cl)cc2Cl)SC1=S,12,9,79*,39,90*,66*,
Cc1noc(NS(=O)(=O)c2ccc(NC(=O)c3ccc(Cl)c(S(=O)(=O)N(C)c4ccccc4)c3)cc2)c1C,14,8,91*,-2,84*,55*,
CC(C(=O)Nc1ccc(C(=O)O)c(O)c1)N1C(=O)/C(=C\c2ccco2)SC1=S (configuration not stated),9,6,.,1,.,.,
SMILES,NadD block,NR3A LBD binder,rCAG RNA binder,FAS TE block,rCAG binder conf,DNA CAG counter,others
Cc1cc2nc(-c3ccc(Cl)cc3)c(Cc3cccc(Cl)c3)n2c(C)c1Br,26,.,25,14,.,.,
Cc1cc(/C=C2\SC(=S)NC2=O)c(C)n1-c1ccccc1,26,0,48*,27,36*,16*,
CCc1ccc(NC(=O)C(CC)Sc2nc3ccsc3c(=O)n2CCC(=O)O)cc1 (configuration not stated),6,-1,38*,-4,23,4.4*,
COc1cc([N+](=O)[O-])c(OC)cc1SCc1n[nH]c(=S)n1-c1ccc(F)cc1,-1,1,14,11,.,.,
O=C(Cc1ccc([N+](=O)[O-])cc1)Nc1ccc2c(c1)OCO2,-6,1,-1,44,.,.,
O=C(O)CN1C(=O)/C(=C\c2cc(Br)ccc2OCc2ccccc2F)SC1=S,15,6,65*,21,87*,61*,
COc1cccc(CNC(=O)c2c[nH]n3c(=O)c(Cl)c(C)nc23)c1,12,-8,61*,-7,35*,8.0*,
O=Nc1ccc(O)c2ncccc12,-1,-2,-2,29,.,.,
COC(=O)C1=C(C)N(Cc2cccc(C(F)(F)F)c2)C(=NCc2ccc(OC)cc2)NC1c1ccc(Cl)cc1 (configuration not stated),.,.,8,.,.,.,
CC(C)(C)C(=O)NC1CCCCN(Cc2cccc(C(F)(F)F)c2)C1=O (configuration not stated),.,.,-1,.,.,.,
COc1ccc(C)cc1NC(=S)NNC(=O)c1c(Br)cnn1C,-10,-7,54*,-3,25,4.4*,
Cc1cc(/C=C2\SC(=S)NC2=O)c(C)n1-c1ccc(O)cc1,29,2,49*,14,42*,14*,
Cc1nn(-c2cccc(Cl)c2)c2c1C(c1ccncc1)C(C#N)=C(N)O2 (configuration not stated),4,-6,36*,3,27,5.2*,
O=C(Nc1ccc2[nH]ccc2c1)c1ccccc1,-3,-5,2,-7,.,.,
Cn1c(=O)c(=O)n(C)c2cc(S(=O)(=O)N3CCN(CCO)CC3)ccc21,.,.,4,.,.,.,
CCCCC[C@@H]1[C@@H]2C(=C(OCC)C[C@@H]3C(=O)N(c4ccccc4)C(=O)[C@H]23)[C@H](c2ccccc2)N1S(=O)(=O)c1ccc(C)cc1,1,.,9,27,.,.,
CCc1ccc(NC(=S)N(Cc2cccc(Br)c2)CC2CCC(C(=O)O)CC2)cc1 (configuration not stated),15,0,42*,11,53*,18*,
O=C(O)c1ccc(N/N=C/c2cn(Cc3ccccc3F)c3ccccc23)cc1,10,-6,78*,20,81*,45*,
CCCS(=O)(=O)c1c(S(=O)(=O)CCC)c2c(N)cccn2c1C(=O)c1ccc(Br)cc1,26,9,52*,25,21,11*,
C[N+]1=C(N)N[C@@]2(C=C3CCCCC3n3c(=O)n(-c4ccccc4)c(=O)n32)C1 (some centres not stated),.,.,2,.,.,.,
Cc1c(CCC(=O)N2CCC[C@H]2C(=O)O)c(=O)oc2c(C)c3oc4c(c3cc12)CCCC4,2,-7,38*,-16,58*,19*,dCAG dye DR=>30

# Screens: PubChem BioAssay, several laboratories
